Screening data as filed in PubChem.
ADAM17 inh = ADAM17 inhibitors, primary screen, biochemical, QFRET. Disintegrin and metalloproteinase domain-containing protein 17 (Homo sapiens), P78536. recombinant ADAM17, EDANS/DABCYL FRET peptide cleavage. inhibition, % at 6.95 µM. 370,000 tested, 0.83% active;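 active = inhibition above the mean of compounds lying between control limits plus 3 SD, set per campaign, cut at about 8.5% in these data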;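 note: 0% = DMSO-only wells as the low control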
PLC-beta3 inh = human PLC-beta3 inhibitors, primary screen, biochemical, fluorescence. 370,000 tested, 0.18% active. Purified PLC-beta3, fluorogenic substrate. 1-phosphatidylinositol 4,5-bisphosphate phosphodiesterase beta-3 (Homo sapiens), Q01970. inhibition, % at 12.2 µM; in the data active = inhibition above about 11%;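 note: 0% = median of compound wells on plate and 100% = full blocker control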
KLK7 zymogen act = proKLK7 zymogen activators, primary screen, biochemical, fluorescence intensity | Kallikrein-7 (Homo sapiens), P49862 | purified proKLK7, EDANS-DABCYL substrate fluorescence; 100% is mature enzyme control, 0% vehicle | activation, % at 7 µM | 370,000 tested, 0.9% active | AID 652039, 2013;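 active = activation above the mean of all tested compounds plus 3 SD, computed per campaign excluding outliers beyond control limits, cut at about 13% in these data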
PLCg1 inh = PLC-gamma1 enzyme inhibitors, primary screen, biochemical, fluorescence, purified enzyme | 370,000 tested, 0.84% active | inhibition, % at 12.2 µM | fluorogenic substrate | AID 720700, 2013
ADAM10 inh = human ADAM10 inhibitors, primary screen, biochemical, QFRET, HTS. 370,000 tested, 0.62% active. recombinant ADAM10, EDANS/DABCYL FRET peptide cleavage, 3 h. Disintegrin and metalloproteinase domain-containing protein 10 (Homo sapiens), O14672. inhibition, % at 7 µM;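 active = inhibition above a per-campaign cutoff equal to the mean of compounds falling between control-based bounds plus 3 SD, cut at about 20% in these data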;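 note: 0% = DMSO wells while the 100% control is not disclosed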
PLCg1 ctr = PLC-gamma1 enzyme inhibitors, counter-screen for PLC-beta3 inhibitor project, biochemical, fluorescence; 3,300 tested, 3.1% active; inhibition, % at 12.3 µM; purified PLC-gamma1, fluorogenic substrate; AID 743258, 2014; shares compounds with PLCg1 inh
PLCbeta3 conf = PLC-beta3 inhibitor confirmation, biochemical, fluorescence, purified enzyme | shares compounds with PLCg1 inh | AID 743261, 2014 | fluorogenic substrate fluorescence | 3,300 tested, 1% active | inhibition, % at 12.3 µM; in the data active = inhibition above about 11%
* = called active by the depositor; . = no result given. Compounds with a hit are over-represented: about 2.9% of the library has one in this group of screens. Cut-off read from the data, not from the text of the source, unless noted: active = inhibition above about 9.5%; inactive = the rest.

SMILES	ADAM17 inh	PLC-beta3 inh	KLK7 zymogen act	PLCg1 inh	ADAM10 inh	PLCg1 ctr	PLCbeta3 conf
CC(CC(=O)Nc1ccc(Br)cc1F)S(=O)(=O)c1ccc2c(c1)NC(=O)CO2 (stereo not drawn)	-4	-8	0	12*	1	-6	-3
CCOC(=O)c1ccc(NC(=O)c2nc[nH]c2C(=O)N2CCN(C(=O)OC(C)(C)C)CC2)cc1	0	3	0	7	0	.	.
O=C(NC1=NCCS1)C12CC3CC(CC(C3)C1)C2	5	11*	0	6	10	-4	-2
O=C(CCN1C(=O)[C@@H]2Cc3ccccc3CN2C1=O)N[C@H](Cc1ccccc1)C(=O)O	0	6	1	3	-1	.	.
Cc1ccc(NC(=O)CSc2nnc(-c3ccc(S(=O)(=O)N4CCCC4)cc3)o2)cc1C	2	3	-1	12*	-7	-5	-4
O=C(COc1ccccc1C(=O)O)Nc1ccc(SC(F)F)cc1	3	0	0	-10	3	.	.
CCc1ccccc1NC(=S)N(CCc1ccncc1)C(C)C	-6	-9	0	-1	-7	.	.
O=C(c1ccc(Cl)cc1[N+](=O)[O-])N1CCN(c2ccccn2)CC1	5	12*	-1	8	5	2	0
CC1CC(C)CN(C(=O)c2ccc(CSc3nc4ccncc4[nH]3)cc2)C1 (stereo not drawn)	0	14*	0	9	6	-10	-4
Cc1ccc(Nc2cc(C)nc(-c3ccccc3)n2)cc1	3	-22	0	-12	9	.	.
O=C(NC1CCCCC1)C(c1ccncc1)N(Cc1ccc2c(c1)OCO2)C(=O)c1cnsn1 (stereo not drawn)	4	11*	1	6	15	-6	-3
O=C(O)C1CCCCC1C(=O)Nc1cc(C(F)(F)F)ccc1Cl (stereo not drawn)	4	-4	0	10.0*	7	-3	-6
O=C(NC1CCCCCCC1)C1CCN(S(=O)(=O)N2CCCC2)CC1	3	3	0	11*	5	-6	-6
CCOc1ccc(CCNC(=O)c2[nH]c(C)c(C(C)=O)c2C)cc1OCC	2	-3	1	9.8*	-6	2	3
COc1ccc(C)cc1NC(=O)CNC(c1ccccc1)c1ccccc1	2	1	0	1	14	.	.
CCN(CC)CCc1nc(-c2ccccc2)no1	7	9	-1	11*	8	-2	2
O=[N+]([O-])c1cc([N+](=O)[O-])c(Oc2cccc3ccccc23)cc1NN1CCCCC1	-2	2	-1	6	-14	.	.
Cc1ccccc1C(=O)N1CCC(C(=O)N2CCN(Cc3ccc4c(c3)OCO4)CC2)CC1	5	-1	0	12*	-1	-4	1
O=C(Nc1ccc(Cl)c(Cl)c1)C1CCCN1S(=O)(=O)c1cccc2cccnc12 (stereo not drawn)	5	0	0	4	6	.	.
Cc1onc(-c2ccccc2)c1NC(=O)N(CCC#N)Cc1cccs1	4	-2	0	10.0*	7	-6	1
COc1ccc(NC(=O)CSc2nc(N)cc(=O)[nH]2)cc1S(=O)(=O)N1CCCCC1	0	0	0	0	-1	.	.
Cc1c(Br)c([N+](=O)[O-])nn1CCCC(=O)NC(C)c1ccccc1 (stereo not drawn)	-3	-9	0	0	6	.	.
Cc1ccsc1C(=O)N1CCCC(C)(C(=O)NS(=O)(=O)C2CC2)C1 (stereo not drawn)	2	5	0	9.8*	2	0	3
CC(C)=CCC[C@H](C)C[C@@H]1Cc2[nH][nH]c(=O)c2[C@@H](c2ccc(F)cc2)O1	-2	0	0	0	-5	.	.
COc1ccc(C(=O)Nc2ccc(C)c(S(=O)(=O)N3CCCCCC3)c2)cc1	4	5	0	11*	12	5	6
SMILES	ADAM17 inh	PLC-beta3 inh	KLK7 zymogen act	PLCg1 inh	ADAM10 inh	PLCg1 ctr	PLCbeta3 conf
CN(Cc1ccccc1)C(=O)c1ccc(NC(=O)Cc2ccc(NC(=O)C3CCN(S(=O)(=O)c4cccc([N+](=O)[O-])c4)CC3)cc2)cc1	2	-3	-1	2	1	.	.
COc1ccc(C2C(C(=O)c3ccccc3)=C(C)Nc3nc4ccccc4n32)c(OC)c1 (stereo not drawn)	-2	-22	0	-16	6	.	.
OC(CN1CCCCCC1)CN(c1ccccc1)c1ccccc1 (stereo not drawn)	-6	-7	-1	-3	2	.	.
COc1ccccc1Nc1ccc(Nc2ccccc2OC)nn1	-1	-3	0	-4	4	.	.
COC(=O)[C@]12C[C@H](CC(=O)NCCC(C)C)C(=O)N(Cc3ccc(Cl)cc3Cl)C1=C[C@H](C1CCCC1)O[C@@H]2C	5	1	0	11*	4	3	3
Cc1cc(NC(=O)c2ccc3c(c2)OCO3)ccc1NC(=O)c1ccccc1	-1	12*	-1	4	-3	-6	15*
CSC(=N/N=C(\N)c1cnccn1)SC	5	6	-1	13*	6	5	1
COc1ccnc2c1c(=O)n(Cc1ccc(Cl)cc1Cl)c(=O)n2C	-1	-4	0	9.8*	1	-14	-9
CC(C)(C)C1CCC(=O)N(CCSc2ccccc2)CC1 (stereo not drawn)	8	6	0	13*	6	-6	0
COC(=O)C1CN(Cc2cn(CCC3OCCO3)nn2)CCS(=O)(=O)N1Cc1ccc(OC)cc1 (stereo not drawn)	1	1	-1	-1	3	.	.
O=C(NCc1ccco1)c1cccc(F)c1	-4	-6	0	10*	-5	-6	-2
Cc1ccc(C(C(=O)NC2CCCCC2)N(CC2CCCO2)C(=O)CNC(=O)c2ccco2)cc1 (stereo not drawn)	5	4	0	10.0*	4	-4	-4
C=CC[C@H](CC(=O)N(CCO)Cc1ccccc1)C(=O)N[C@@H](C)COC(=O)[C@@H](CC=C)Cc1ccc(F)cc1	-1	-2	0	0	-4	.	.
COC(=O)C(N)Cc1ccc(OC)c([N+](=O)[O-])c1 (stereo not drawn)	3	-2	-1	2	6	.	.
CC(=O)N1c2ccccc2N=C(c2ccc3c(c2)OCO3)C1C(=O)NCc1ccccc1 (stereo not drawn)	-2	-24	1	-13	-11	.	.
COC(C(=O)NNS(=O)(=O)c1ccccc1[N+](=O)[O-])c1ccccc1 (stereo not drawn)	-6	-4	-1	1	2	.	.
